BAZ2B block: inhibitors of human BAZ2B bromodomain; AID 504333; Potency, µM (highest dose often 114 µM), for the others: at the top dose activity change, negative = inhibition, most hits filed as inhibitors; hit rate 4.4% among 360,000; AlphaScreen BAZ2B-H3K14Ac peptide displacement; also: potency is read from the fitted curve at half-maximal effect; % is scaled to controls: 0 for no effect and ±100 for the full control effect; nearly all actives have a fitted effect of over 60% in size
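BAZ2B 50 nM plus b-H3(5-23)K14Ac 50 nM, PBS pH 7.4/0.01% Tween-20, 30 min RT; compound added (max 110 uM), 30 min RT; streptavidin donor/Ni-chelate acceptor beads 10 ug/mL final, 20 min dark; AlphaScreen read.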
PI5P4K alpha inh: blocks human PI5P4K alpha kinase activity; P48426; PI5P4Kalpha enzyme, ADP-Glo luminescence, 60 min; stronger effect = lower value; max response, %; hit rate 1.2% among 330,000; AID 652105; active = max response of -50% or lower; inconclusive = between -30% and -50%; inactive = -30% or higher; also: value at the top dose of about 77 µM; % is scaled to controls: 0 for no effect and ±100 for the full control effect
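Human PI5P4Kalpha with substrate in 0.038 M HEPES pH 7.4, 0.28 mM EGTA, 0.1% CHAPS, 5% DMSO; reaction started with 5 microM ATP (final), 60 min at room temperature. ADP formed read by ADP-Glo luminescence.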
JMJD2A Tudor inh: inhibitors of human JMJD2A Tudor domain; O75164; AlphaScreen JMJD2A-Tudor / H3K4me3 peptide binding; Potency, µM (doses to about 114 µM), without a hit: top-dose activity change, negative = inhibition, actives largely listed as inhibitors; hit rate 4.4% among 390,000; AID 504339; also: potency is read from the fitted curve at half-maximal effect; % is scaled to controls: 0 for no effect and ±100 for the full control effect; nearly all actives have a fitted effect of over 50% in size
G9a block: G9a (human) methyltransferase inhibition; Q96KQ7; G9a H3K9 monomethylation, AlphaScreen, 2 h; Potency, µM (highest dose often 102 µM), for inactives: top-dose activity, negative = inhibition, usual class: inhibitors; hit rate 8.8% among 350,000; AID 504332; also: potency is read from the fitted curve at half-maximal effect; % is scaled to controls: 0 for no effect and ±100 for the full control effect; nearly all actives have a fitted effect of over 75% in size
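Readings reflect AlphaScreen signal from monomethyl-H3K9 antibody detection. HMT at 20 nM; substrate b-H3K9 500 nM; cofactor SAM 20 uM; 2 h RT reaction; compounds tested as titrations in qHTS with 15 min preincubation.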
HP1b chromo inh: blocks HP1-beta chromodomain binding to methylated histone tails; Potency, µM (series often up to 114 µM), for the others: top-dose activity change, negative = inhibition, hits mostly inhibitors; AID 540317; AlphaScreen HP1-beta / biotin-H3K9me3 peptide binding; hit rate 0.56% among 390,000; P83916; also: potency is read from the fitted curve at half-maximal effect; nearly all actives have a fitted effect of over 70% in size
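Compound inhibition of the preformed complex between 50 nM HP1-beta and 50 nM biotinylated H3K9me3 peptide was read by AlphaScreen. Buffer was PBS pH 7.4 with 0.01% Tween-20. Incubations ran 30 min at room temperature, with 10 ug/mL donor/acceptor beads.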
L3MBTL1 inh: L3MBTL1 (human) inhibition; AID 485360; Potency, µM (top dose mostly 57.1 µM), for the others: top-dose activity, negative = inhibition, actives largely listed as inhibitors; hit rate 0.66% among 230,000; Q9Y468; AlphaScreen L3MBTL1–H3K9me1 peptide binding; also: potency is read from the fitted curve at half-maximal effect; % is scaled to controls: 0 for no effect and ±100 for the full control effect; nearly all actives have a fitted effect of over 60% in size
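L3MBTL1 (50 nM) pre-complexed 30 min with biotinylated H3(1-15)K9me1 peptide (75 nM), then compounds added for 30 min at room temperature; AlphaScreen streptavidin donor/nickel chelate acceptor beads (10 ug/mL final) read after 30 min dark incubation.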
Numbers without * were called inactive; ? = inconclusive; . = no result shown; ! = not active in a repeat; [ ] = dose if it differs, or a comment. Sampled rows, rich in hits. Any-hit rate of the full collection: about 11%. Unless noted, calls follow the shape of the dose curve; as a rule, active = well fitted inhibition curve with a large enough effect; inconclusive = small, poorly fitted or top-dose-only effect; inactive = no such curve, though single readings can be large or run the other way.

SMILES	BAZ2B block	PI5P4K alpha inh	JMJD2A Tudor inh	G9a block	HP1b chromo inh	L3MBTL1 inh
O=C(COc1ccc(Cl)cc1Cl)NNC(=S)Nc1ccc(F)cc1	-2.6%	.	-24.5%	11.2µM*	-12.1%	-2.8%
COc1ccc(S(=O)(=O)Cc2ccc(C(=O)N3CCc4ccccc4C3)o2)cc1	-2.7%	-26.3	?	?	48.1%	.
COc1ccccc1N=C(C)C1=C(O)CC(c2ccccc2)CC1=O (stereo unspecified)	?	-1.5	?	50.1µM*	18.0%	-1.5%
CCc1ccccc1NC(=O)CSc1nc2c(oc3ccccc32)c(=O)n1C	-2.2%	.	-15.3%	-30.6%[59 µM]	21.2%	.
CN(C)c1ccc(CNC(=O)c2ccc3c(c2)N(C)C(=O)C2CCCCN32)cc1 (stereo unspecified)	44.7µM*	.	44.7µM*	17.8µM*	-2.2%[57 µM]	.
FC(F)(F)c1nc2ccccc2[nH]1	0.4%	0.9	6.4%	-2.0%	35.8%	6.4%
Cc1ccc(CNc2ncnc3ccc(-c4ccc5c(c4)OCO5)cc23)o1	.	.	44.7µM*	.	.	.
CCCC[n+]1c(-c2ccc(Cl)cc2Cl)csc1Nc1ccccc1	12.6µM*	-0.4	70.8µM*	11.2µM*	?	-12.9%
Cn1cccc1/C=N/n1cnnc1	79.4µM*	-1.5	-27.0%	?	21.7%	.
CN1CCN(/N=C/c2nc(-c3ccccc3Cl)n3ccccc23)CC1	-9.0%	6.6	-30.8%	28.2µM*	-11.2%	-15.7%
Cc1ccc(C)c(N(Cc2cc3ccc(C)cc3[nH]c2=O)C(=O)c2ccco2)c1	-8.5%	-0.9	-15.3%	-4.5%[59 µM]	15.4%	-8.1%
CCc1ccc(CNC(=O)Cc2c(C(=O)O)c(C)cn2C)cc1	-16.2%	.	-11.7%	7.4%[59 µM]	17.8%	.
COc1cc(C=NNC(=O)c2ccc(NS(=O)(=O)c3cccs3)cc2)cc(Br)c1O	.	-82.3*	-8.3%	.	6.9%[57 µM]	-3.1%
NC(N)=Nc1nc(CSCC/C(N)=N\S(N)(=O)=O)cs1	.	.	.	0.1%[2.33 µM]	.	.
O=C(CSc1ccc(-c2ccncc2)nn1)c1ccccc1	-1.7%	2.2	-17.5%	25.1µM*	16.3%	.
CCOc1cc(/C=N/NC(=O)C(N)=O)cc(Br)c1O	-28.1%	-25.7	-10.8%	?	-4.9%	-15.0%
Cc1cccc(N2CCN(S(=O)(=O)c3c(C)[nH]c(=O)[nH]c3=O)CC2)c1C	-1.5%	.	-14.1%	39.8µM*!	10.1%	.
CC(C)N(C(=O)CSc1nnc(CN2CCCCCC2=O)n1-c1ccccn1)C(C)C	-27.2%	.	89.1µM*	?	?	.
COc1ccc2c(c1)C=C([C@@H]1C[C@H]3CN(c4ccccc4)C(=O)[C@]34CCCN14)CO2	-25.8%	5.3	?	56.2µM*	-12.7%	-27.1%
c1nc(NCCc2cnc[nH]2)c2ccc(-c3ccc4c(c3)OCO4)cc2n1	.	.	79.4µM*	.	.	.
O=C(O)C1Sc2[nH]c(=O)sc2C2c3ccc(O)cc3OC(=O)C12 (stereo unspecified)	-37.6%	?	-30.0%	39.8µM*	?	-1.8%
COc1ccc(-n2cc(CNCc3cnc4ccccn34)c(-c3cccc(F)c3)n2)cc1	44.7µM*	8.5	-22.6%[11.4 µM]	.	-24.5%	-23.1%
COc1cccc(-n2cc(C(=O)Nc3cc(C)c(Cl)cc3OC)c3ccccc3c2=O)c1	-0.5%	.	-15.8%	-0.9%[59 µM]	17.8%	.
CCN(CC(=O)Nc1cccc(F)c1)CC(=O)Nc1ccc2c(c1)OCCO2	.	-0.5	.	.	.	.
COc1ccc(-n2nc([N+](=O)[O-])c(=NCCC3=CCCCC3)n2O)cc1	20µM*	-0.2	39.8µM*	31.6µM*	44.7µM*	?
SMILES	BAZ2B block	PI5P4K alpha inh	JMJD2A Tudor inh	G9a block	HP1b chromo inh	L3MBTL1 inh
CCOC(=O)c1ccc(NC(=O)c2c(NCc3ccc(OC)c(OC)c3OC)sc3c2CCC(C)C3)cc1 (stereo unspecified)	?	.	?	-43.3%[59 µM]	4.0%	.
Cc1cc(S(=O)(=O)Nc2nc(CN3CCOCC3)nc3sc4c(c23)CCC4)cc(C)c1C	?	-29.8	-35.2%	44.7µM*	-3.6%	?
Cc1cccc(NC(=O)CSc2nnc(CNC(=O)c3c(F)cccc3Cl)o2)c1C	1.6%	.	1.4%	-0.1%[59 µM]	47.2%	.
COc1ccc(Cl)cc1NC(=S)N(CCCN1CCOCC1)Cc1cn(C)c2ccccc12	?	3.4	?	10µM*	?	-12.8%
O=[N+]([O-])c1ccccc1/C=C/CN1CCN(Cc2ccc3c(c2)OCO3)CC1	?	-0.2	22.4µM*	.	?	4.6%
COc1ccccc1N1CCN(C(c2ccc(Cl)cc2)c2nnnn2C(C)(C)C)CC1 (stereo unspecified)	-38.2%	-4.9	?	8.2%[59 µM]	-4.7%	-1.8%
O=C(Nc1ccccc1)c1cc2ccccc2o1	4.7%	1.2	10.4%	3.1%[59 µM]	49.4%	-3.1%
Cc1c(Cl)cccc1NC(=O)CC1SCCNC1=O (stereo unspecified)	-3.6%	.	-15.0%	-4.5%[12.7 µM]	17.6%	.
CCn1c(CNC(=O)c2ccco2)nnc1SCC(=O)c1ccc(OC)cc1	-12.8%	-1.2	-9.7%	3.5%[0.501 µM]	29.5%	0.1%
N[C@H](C(=O)O)[C@H](Cc1ccccc1)C(=O)O	.	.	.	7.08µM*	.	.
COc1ccc(NC(=O)N2CC[C@@]3(CCCN(C(=O)c4ccc(OC)cc4)C3)C2)cc1	.	.	.	-3.0%[12.7 µM]	.	.
C/C(=C\c1ccc(C)o1)C(=O)c1c(C)cc(C)[nH]c1=O	.	-16.1	-19.1%	50.1µM*	19.6%	.
COc1cc(-c2nc(-c3ccc4c(c3)[nH]c(=O)n4C)no2)cc(OC)c1OC	5.3%	.	-1.3%	16.0%[59 µM]	29.9%[57 µM]	.
CCOc1ncccc1C(=O)Nc1ccc(C)c(S(=O)(=O)N2CCCCCC2)c1	0.3%	16.7	20µM*	11.7%[59 µM]	45.9%	7.3%
CC[C@]12c3[nH]c4cc(-c5ccco5)ccc4c3CCN1C(=O)[C@@H](CC(=O)NCC13CC4CC(CC(C4)C1)C3)C[C@@H]2C(=O)N1CCN(C(=O)C2CC2)CC1	.	-20.4	-23.2%	.	9.6%	-8.4%
CN(C)/N=C/c1ccc(P(c2ccc(/C=N/N(C)C)o2)c2ccc(/C=N/N(C)C)o2)o1	22.4µM*	41.3	17.8µM*	35.5µM*	?	-14.1%
CN(C)S(=O)(=O)c1cc(NC(=O)CN2CCOCC2)ccc1Cl	-5.4%	?	14.1µM*	23.0%	-0.6%	2.9%
CCN1CCN(c2cc(N3CCN(C(=O)c4ccco4)CC3)c3c4c(onc24)-c2ccccc2C3=O)CC1	11.2µM*	-15.5	28.2µM*	17.8µM*	?	.
O=C(C1CCCN(S(=O)(=O)c2ccccc2)C1)N1CCCCC1 (stereo unspecified)	-1.5%	1.6	-13.8%	.	30.4%	.

Screening results (PubChem)
